# Where two headings read alike, the source gives them in different places.
# Legend:
# AAK1 = system: AAK1; set-up: species or system human, MV4-11 + K-562 + COLO205 + SK-N-BE2 + OVCAR-8; settings: read-out: apparent Kd, n = 1
# CLK1 = system: CLK1; set-up: species or system human, MV4-11 + K-562 + COLO205 + SK-N-BE2 + OVCAR-8; settings: read-out: apparent Kd, compound concentrations: 100 nM and 1000 nM (sheet 'Samples'), n = 1
# CLK4 = system: CLK4; set-up: species or system human, MV4-11 + K-562 + COLO205 + SK-N-BE2 + OVCAR-8; settings: read-out: apparent Kd, compound concentrations: 100 nM and 1000 nM (sheet 'Samples'), n = 1
# CSNK2A1;CSNK2A3 = system: CSNK2A1;CSNK2A3; set-up: species or system human, MV4-11 + K-562 + COLO205 + SK-N-BE2 + OVCAR-8; settings: read-out: apparent Kd, compound concentrations: 100 nM and 1000 nM (sheet 'Samples'), n = 1
# CSNK2A2 = system: CSNK2A2; set-up: species or system human, MV4-11 + K-562 + COLO205 + SK-N-BE2 + OVCAR-8; settings: read-out: apparent Kd, compound concentrations: 100 nM and 1000 nM (sheet 'Samples'), n = 1
# Q6ZSR9 = Q6ZSR9 (human, UniProt Q6ZSR9); set-up: species or system MV4-11 + K-562 + COLO205 + SK-N-BE2 + OVCAR-8; settings: read-out: apparent Kd, compound concentrations: 100 nM and 1000 nM (sheet 'Samples'), n = 1
# Q6ZSR9, sequence (Q6ZSR9 whole entry, looked up): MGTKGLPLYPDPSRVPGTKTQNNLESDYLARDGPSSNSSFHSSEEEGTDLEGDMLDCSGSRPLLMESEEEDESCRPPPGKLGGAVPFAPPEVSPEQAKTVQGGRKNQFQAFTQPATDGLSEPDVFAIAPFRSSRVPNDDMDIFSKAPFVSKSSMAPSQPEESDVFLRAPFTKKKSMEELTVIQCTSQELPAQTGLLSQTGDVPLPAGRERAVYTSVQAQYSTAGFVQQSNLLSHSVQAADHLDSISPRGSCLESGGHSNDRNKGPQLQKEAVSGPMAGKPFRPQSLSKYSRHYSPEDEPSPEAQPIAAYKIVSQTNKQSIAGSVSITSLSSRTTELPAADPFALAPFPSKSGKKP
# GAK = system: GAK; set-up: species or system human, MV4-11 + K-562 + COLO205 + SK-N-BE2 + OVCAR-8; settings: read-out: apparent Kd, n = 1
# ABL1 = system: ABL1; set-up: species or system human, MV4-11 + K-562 + COLO205 + SK-N-BE2 + OVCAR-8; settings: read-out: apparent Kd; compound concentrations: 100 nM and 1000 nM (sheet 'Samples'), CATDS: 3.0247523924653401E-2; n = 1
# ABL2 = system: ABL2; set-up: species or system human, MV4-11 + K-562 + COLO205 + SK-N-BE2 + OVCAR-8; settings: read-out: apparent Kd; compound concentrations: 100 nM and 1000 nM (sheet 'Samples'), CATDS: 2.0369269177780699E-2; n = 1
# BCR = system: BCR; set-up: species or system human, MV4-11 + K-562 + COLO205 + SK-N-BE2 + OVCAR-8; settings: read-out: apparent Kd; compound concentrations: 100 nM and 1000 nM (sheet 'Samples'), CATDS: 6.3621758322441394E-2; n = 1
# FYN = system: FYN; set-up: species or system human, MV4-11 + K-562 + COLO205 + SK-N-BE2 + OVCAR-8; settings: read-out: apparent Kd; compound concentrations: 100 nM and 1000 nM (sheet 'Samples'), CATDS: 1.52897278360091E-2; n = 1
# HCK = system: HCK; set-up: species or system human, MV4-11 + K-562 + COLO205 + SK-N-BE2 + OVCAR-8; settings: read-out: apparent Kd; compound concentrations: 100 nM and 1000 nM (sheet 'Samples'), CATDS: 1.5765780158237999E-2; n = 1
# LCK = system: LCK; set-up: species or system human, MV4-11 + K-562 + COLO205 + SK-N-BE2 + OVCAR-8; settings: read-out: apparent Kd; compound concentrations: 100 nM and 1000 nM (sheet 'Samples'), CATDS: 2.0561496325198901E-2; n = 1
# PTK6 = system: PTK6; set-up: species or system human, MV4-11 + K-562 + COLO205 + SK-N-BE2 + OVCAR-8; settings: read-out: apparent Kd; compound concentrations: 100 nM and 1000 nM (sheet 'Samples'), CATDS: 1.5181861275826099E-2; n = 1
# RET = system: RET; set-up: species or system human, MV4-11 + K-562 + COLO205 + SK-N-BE2 + OVCAR-8; settings: read-out: apparent Kd; compound concentrations: 100 nM and 1000 nM (sheet 'Samples'), CATDS: 5.3896447188978902E-2; n = 1
# RIPK2 = system: RIPK2; set-up: species or system human, MV4-11 + K-562 + COLO205 + SK-N-BE2 + OVCAR-8; settings: read-out: apparent Kd; compound concentrations: 100 nM and 1000 nM (sheet 'Samples'), CATDS: 1.9176534260091301E-2; n = 1
# TNK1 = system: TNK1; set-up: species or system human, MV4-11 + K-562 + COLO205 + SK-N-BE2 + OVCAR-8; settings: read-out: apparent Kd; compound concentrations: 100 nM and 1000 nM (sheet 'Samples'), CATDS: 2.1534980047370499E-2; n = 1
# YES1 = system: YES1; set-up: species or system human, MV4-11 + K-562 + COLO205 + SK-N-BE2 + OVCAR-8; settings: read-out: apparent Kd; compound concentrations: 100 nM and 1000 nM (sheet 'Samples'), CATDS: 2.1066601667733099E-2; n = 1
# [1] = compound concentrations:100 nM and 1000 nM (sheet 'Samples')
compound,measurement,setting,value
COc1ccccc1CNC1=NC(=O)/C(=C/c2ccc3ncccc3c2)S1 [RO4503315-000],potency estimated from few doses,"AAK1; compound concentrations: 100 nM and 1000 nM (sheet 'Samples'), CATDS: 7.6030940071323702E-2",908 nM
same,potency estimated from few doses,CLK1; CATDS: 0.30628277203205201,30.8 nM
same,potency estimated from few doses,CLK4; CATDS: 0.47450505844259699,14.8 nM
same,potency estimated from few doses,CSNK2A1;CSNK2A3; CATDS: 0.129899516900844,197 nM
same,potency estimated from few doses,CSNK2A2; CATDS: 0.121862828094444,231 nM
same,potency estimated from few doses,Q6ZSR9; CATDS: 7.7270195347091397E-2,858 nM
Cl.O=C1N=C(NCc2ccccn2)S/C1=C\c1ccc2ncccc2c1 [RO4874953-001],potency estimated from few doses,"AAK1; compound concentrations: 100 nM and 1000 nM (sheet 'Samples'), CATDS: 0.10575738699934099",813 nM
same,potency estimated from few doses,CLK1; CATDS: 9.3934655889041305E-2,1020 nM
same,potency estimated from few doses,CLK4; CATDS: 0.12673851417901799,598 nM
same,potency estimated from few doses,CSNK2A1;CSNK2A3; CATDS: 0.103683643435769,843 nM
same,potency estimated from few doses,CSNK2A2; CATDS: 0.101925374884365,870 nM
same,potency estimated from few doses,"GAK; compound concentrations: 100 nM and 1000 nM (sheet 'Samples'), CATDS: 8.1785679571560799E-2",1370 nM
same,potency estimated from few doses,Q6ZSR9; CATDS: 8.7999658255021304E-2,1160 nM
CN1C(=O)c2ccccc2N(C)c2nc(Nc3cnn(C4CCNCC4)c3)ncc21 [XMD-17-51],potency estimated from few doses,ABL1,152 nM
same,potency estimated from few doses,ABL2,429 nM
same,potency estimated from few doses,BCR,32.4 nM
same,potency estimated from few doses,FYN,1140 nM
same,potency estimated from few doses,HCK,1000 nM
same,potency estimated from few doses,LCK,418 nM
same,potency estimated from few doses,PTK6,1170 nM
same,potency estimated from few doses,RET,44.2 nM
same,potency estimated from few doses,RIPK2,514 nM
same,potency estimated from few doses,TNK1,366 nM
same,potency estimated from few doses,YES1,389 nM
Nc1nc(-c2cccnc2)c(-c2ccnc3ccccc23)s1 [GW684083X],potency estimated from few doses,AAK1; [1],1960 nM
same,potency estimated from few doses,GAK; [1],1430 nM

# From article PMC11062922 (Nature Chemical Biology, 2023)
